MITF primary: MITF inhibitors, primary screen, biochemical, AlphaScreen, human. AID 1259374, 2018. Microphthalmia-associated transcription factor (Homo sapiens), O75030. 650,000 compounds, 0.91% hits. inhibition, % at 2.6 µM. AlphaScreen MITF homodimerization, bead proximity signal; in the data active means inhibition above about 50%
FBW7 activator: FBW7 E3 ligase activators, primary screen, biochemical, AlphaScreen, human | F-box/WD repeat-containing protein 7 (Homo sapiens), Q969H0 | AlphaScreen FBW7–phospho-cyclin E peptide binding, activator screen | normalized activity (activation), % at 26.1 µM | 650,000 compounds, 0.13% hits; in the data active means normalized activity above about 1.9%;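 further: purified mutant Fbw7 with reduced substrate affinity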
Target sequence (Q969H0 whole entry, looked up): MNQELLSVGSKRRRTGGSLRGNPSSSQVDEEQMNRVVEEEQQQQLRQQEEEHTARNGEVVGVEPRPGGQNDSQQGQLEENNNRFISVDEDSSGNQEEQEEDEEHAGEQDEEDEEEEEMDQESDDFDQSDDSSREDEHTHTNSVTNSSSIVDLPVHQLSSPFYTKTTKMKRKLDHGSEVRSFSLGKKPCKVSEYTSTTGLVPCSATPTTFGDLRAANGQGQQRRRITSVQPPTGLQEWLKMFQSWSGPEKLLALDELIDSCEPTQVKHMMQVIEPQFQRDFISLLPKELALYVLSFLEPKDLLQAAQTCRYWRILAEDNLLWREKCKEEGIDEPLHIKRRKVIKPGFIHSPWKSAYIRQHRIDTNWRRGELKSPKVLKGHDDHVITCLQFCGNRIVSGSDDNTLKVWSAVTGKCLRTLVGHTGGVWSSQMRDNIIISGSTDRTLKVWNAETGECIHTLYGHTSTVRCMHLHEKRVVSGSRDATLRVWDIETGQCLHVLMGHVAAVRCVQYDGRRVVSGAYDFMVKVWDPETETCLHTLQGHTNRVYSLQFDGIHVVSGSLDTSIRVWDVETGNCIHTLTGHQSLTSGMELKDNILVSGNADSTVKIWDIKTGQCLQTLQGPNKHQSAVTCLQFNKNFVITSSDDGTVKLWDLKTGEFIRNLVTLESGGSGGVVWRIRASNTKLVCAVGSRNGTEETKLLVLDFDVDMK
GPR151 activ: activators of human GPR151, primary screen, cell-based, PathHunter beta-arrestin, luminescence; G-protein coupled receptor 151 (Homo sapiens), Q8TDV0; PathHunter beta-arrestin GPR151 cells; activation, % at 11.2 µM; 650,000 compounds, 1% hits; in the data active means activation above about 4.9%
TEAD-YAP block: TEAD-YAP interaction inhibition, primary screen, TEAD-YAP interaction inhibitor project, luminescence, HEK-TIYL cells. TEAD-Gal4/YAP UAS-luciferase luminescence. inhibition, % at 9.12 µM. 640,000 compounds, 1.4% hits. AID 1259422, 2018; in the data active means inhibition above about 32%
Numbers stand for hits; . = inactive; ! = a repeat was not active. Only some compounds are listed: those with a hit (about 3.4% of all), similar ones and a draw of the others.

SMILES	MITF primary	FBW7 activator	GPR151 activ	TEAD-YAP block
COc1cccc(C=Nc2cnn(C)c2C(N)=O)c1O	.	3.6	.	.
O=C(Cc1cn(-c2ccc(Oc3ccccc3)nn2)c2ccccc12)NCCOc1ccccc1	.	.	.	.
O=C(Nc1cccc(F)c1)c1ccc(Cl)c([N+](=O)[O-])c1	.	.	.	.
CS(=O)(=O)Nc1cccc(-c2cnc3ccc(NCCCO)nn23)c1	.	.	.	57.6
COc1cc2nc(CN3CCN(c4ccccc4F)CC3)[nH]c(=O)c2cc1OC	.	.	.	48
COc1ccccc1-n1c(SCC(=O)Nc2nccs2)nnc1-c1cccnc1	.	.	.	56
CC(=O)Nc1cccc(-c2cnn3c(N4CCCCC4CCO)ccnc23)c1 (stereo not drawn)	.	.	.	.
CC1(C)CC(N2CCCC2)=CC(=[N+]2CCCCCC2)C1	.	.	.	66
CC(C)Nc1cc(NCCO)c2noc3c2c1C(=O)c1ccccc1-3	.	.	.	37.5
COc1cc(Nc2ccnc(Nc3ccc(-n4ccnc4)cc3)n2)cc(OC)c1OC	.	.	.	51.5
COc1cccc(CN(CCN(C)C)C(=O)[C@H](N)Cc2ccc(-c3cn[nH]c3)cc2)c1	.	.	.	.
O=C(O)CC1(CC(=O)NCc2ccccc2F)CCCCC1	.	.	.	.
CCC1=Nc2cc(C(=O)NCC(OC)OC)ccc2Sc2ccccc21	.	.	.	36
COc1cccc(C(=O)Nc2ccc3nc(N4CCN(c5ncccn5)CC4)cc(C)c3c2)c1OC	.	.	.	43
COc1ccc2c(c1)CC(C(=O)Nc1ccc(-c3cn[nH]n3)cc1)CO2 (stereo not drawn)	.	5.9	.	.
O=C(Nc1ncc(Cc2ccc(F)cc2)s1)c1ccc(Br)cc1	.	.	.	37.8
CC1CCCCC1NC(=O)CN(C)S(=O)(=O)c1ccc2nc(-c3ccccc3)[nH]c2c1 (stereo not drawn)	53.9	.	.	.
Nc1ccc(C(=O)Nc2cccc(O)c2)cc1	.	.	.	59
C/C(=N/NC(=O)c1cc(O)c(O)c(O)c1)c1ccc(F)cc1	59	.	.	.
O=C(CSc1nncn1-c1ccccc1)Nc1nc2c(F)c(F)c(F)cc2s1	.	3.9	.	.
COc1ccc(NC(=O)/C(C#N)=C/c2ccc(-c3ccccc3C(=O)O)o2)cc1	.	.	.	.
CC(=O)Nc1cccc(Nc2nc(-c3ccccc3F)nc3ccccc23)c1	.	.	.	32.3
Cc1ccc2c(c1)C=C/C(=C\c1cccc[n+]1C)N2C	.	.	.	84
CCc1nnc(NC(=O)COC(=O)c2cc3ccccc3o2)s1	.	.	.	.
CC1CCCC(NC(=O)C(=O)Nc2ccc3nc4n(c(=O)c3c2)CCCCC4)C1C (stereo not drawn)	.	.	.	.
SMILES	MITF primary	FBW7 activator	GPR151 activ	TEAD-YAP block
O=C(CCC(=O)Nc1cccc(Cl)c1)N/N=C/c1ccccc1O	56	.	.	.
O=C1/C(=C/c2ccco2)SC(=S)N1c1cccnc1	68	.	.	.
COc1ccc(C(=O)COC(=O)CCC(=O)Nc2ccc(Cl)c(Cl)c2)cc1	.	.	.	.
O=S(=O)(N/N=C1\CC(c2ccccc2)Oc2ccccc21)c1ccccc1 (stereo not drawn)	.	2.7	.	.
CCCc1cc(=O)[nH]c2nnc(SCc3ccccc3C)n12	.	.	.	.
CC(=O)OCCNc1cc(N2CCCCC2)c2noc3c2c1C(=O)c1ccccc1-3	57	.	.	.
CN1CCC(=NNC(=O)c2cc(O)c(O)c(O)c2)CC1	82.8	.	.	.
CC(C)=CCN1CCN(Cc2cnc(-c3ccc(Cl)cc3)nc2)CC1CCO (stereo not drawn)	.	.	.	.
O=C1NC(=S)N/C1=C/c1ccc(-c2ccc(Cl)c([N+](=O)[O-])c2)o1	.	.	.	.
COc1ccccc1N1CCN(Cc2ccco2)CC1	.	.	.	.
O=C(NCCOc1ccccc1)c1cccc(NCCCN2CCCC2=O)c1	.	.	.	.
COc1ccc(-c2nc3ccccc3[nH]2)cc1	.	.	.	50
CS(=O)(=O)C1=NSC2=NC(=O)/C(=C\c3ccc(Br)o3)C(=N)N21	74	.	.	.
CCCOc1ccc(C2Oc3ccc(Br)cc3C3CC(c4ccccc4)=NN32)cc1 (stereo not drawn)	.	.	.	.
Cc1ccc2nc(-c3ccc(NC(=O)c4ccc(Cl)cc4Cl)cc3)sc2c1	.	.	.	.
O=S1(=O)Nc2c(ccc3cccnc23)-c2ccccc21	88.2	.	.	60.5
COc1ccc(CC(=O)Nc2ccccc2NC(C)=O)cc1	.	.	.	.
c1ccc(-c2nc(NC3CCCCC3)c3ccccc3n2)cc1	.	.	.	.
Cc1nc2c(c(C)nn2C(C)(C)C)c(C)c1CCC(=O)N1CCCCC1	.	.	.	35
Oc1c(C(c2cccnc2)N2CCCC2)ccc2cccnc12 (stereo not drawn)	65.4	.	.	.
CCOC(=O)C1=C(C)NC2=C(C(=O)CC(c3ccccc3)C2)C1c1cc(OC)ccc1OC (stereo not drawn)	.	.	.	.
O=C(Cn1cc(NC(=O)c2ccccc2F)cn1)NCCCn1ncc2ccccc21	.	.	.	.
CN(CC1COCCO1)C(=O)c1cc(COc2ccc3ncccc3c2)on1 (stereo not drawn)	.	.	.	50.0
CC(C)OC(=O)c1ccc(N2CC(C(=O)OCc3ccc(Cl)cc3)CC2=O)cc1 (stereo not drawn)	.	.	.	.
O=C(NC12CC3CC(CC(C3)C1)C2)c1cc([N+](=O)[O-])ccc1Cl	.	.	.	.
SMILES	MITF primary	FBW7 activator	GPR151 activ	TEAD-YAP block
O=C(NC1C2CC3CC(C2)CC1C3)c1ccc(CN2CCC(O)CC2)[nH]c1=O (stereo not drawn)	.	.	.	.
Cc1ccc(Nc2nc(-c3c(C)nc4cc(C)ccn34)cs2)c(C)c1	.	.	.	42
NC1=NC(=O)/C(=C\c2ccc(-c3cccc(C(=O)O)c3)o2)S1	58	.	.	44
COc1ccc(CCNc2nc(Nc3ccc(C(F)(F)F)cc3)nc3nc[nH]c23)cc1	.	.	.	.
CCCc1ccc(-c2ccc(C(=O)OCc3ccco3)cc2)nc1	.	.	.	52
COc1ccc(Nc2ncnc3c2c(-c2ccccc2)cn3-c2cccc(C)c2)cc1OC	.	.	.	.
COC(=O)c1ccc(C2C3=C(CC(C)(C)CC3=O)c3onc(N)c32)cc1 (stereo not drawn)	.	.	.	.
CC1=C(C(=O)O)N2C(=O)[C@@H](NC(=O)[C@H](N)c3ccccc3)[C@H]2SC1	.	.	.	.
Cc1c(Cl)ccc2sc(NC(=O)c3cccc(N4C(=O)CCC4=O)c3)nc12	.	.	.	.
O=C(CN1C(=O)c2ccccc2C1=O)Oc1c(-c2ccccc2)oc2ccccc2c1=O	.	.	.	.
CCCCNC(=O)/C(=C/c1ccco1)NC(=O)c1ccc(I)cc1	.	.	.	.
Fc1cccc(Cl)c1Cc1nc(-c2cccc(C(F)(F)F)c2)no1	.	.	.	.
O=C(CSc1nnnn1C1CCCC1)Nc1ccc(OCc2ccccc2)cc1	.	.	.	.

High-throughput results deposited in PubChem BioAssay by The Scripps Research Institute Molecular Screening Center.
